Our source for the Percent Effect values is ChEMBL document CHEMBL3988442, “University of Dundee, Small-Polar-MMV Screening Library” (2021).

In assay [1] the target is T1, Aspartate--tRNA(Asp/Asn) ligase (Mycobacterium tuberculosis (strain ATCC 25618 / H37Rv)) (UniProt P9WFW3). Note: in the data most compounds retested in dose-response had high values.
T1 sequence (whole entry): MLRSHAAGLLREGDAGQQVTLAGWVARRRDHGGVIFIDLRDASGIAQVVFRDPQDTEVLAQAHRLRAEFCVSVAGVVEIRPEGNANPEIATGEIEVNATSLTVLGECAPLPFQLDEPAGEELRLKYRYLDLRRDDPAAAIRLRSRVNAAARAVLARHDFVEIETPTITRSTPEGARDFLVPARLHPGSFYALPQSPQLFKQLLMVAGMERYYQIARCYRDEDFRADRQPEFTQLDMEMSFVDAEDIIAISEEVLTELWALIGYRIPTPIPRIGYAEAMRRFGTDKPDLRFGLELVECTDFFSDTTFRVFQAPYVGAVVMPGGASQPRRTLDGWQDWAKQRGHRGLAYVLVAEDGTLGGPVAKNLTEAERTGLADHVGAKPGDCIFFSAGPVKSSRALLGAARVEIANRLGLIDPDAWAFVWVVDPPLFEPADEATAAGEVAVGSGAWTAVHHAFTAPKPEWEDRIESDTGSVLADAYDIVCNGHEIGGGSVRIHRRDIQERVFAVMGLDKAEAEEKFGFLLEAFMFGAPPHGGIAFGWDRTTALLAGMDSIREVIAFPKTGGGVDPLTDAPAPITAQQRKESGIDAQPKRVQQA
Nature of the assay: Assay for Asp RNA synthetase-1 from Mycobacterium tuberculosis. Conditions: 30 µM. Further details: scale not given: direction of the effect not stated beside the values. Format: functional.

Assay [2] concerns the target Shiga toxin 2 (Escherichia coli O157:H7) (UniProt P09385+P09386). Nature of the assay: E. coli 0.157:H7 Shiga Toxin SOP - stx2 screening assay. The class given is functional. The arrangement: scale not given: direction of the effect not stated beside the values. The conditions noted are these: 30 µM.

On to `CCCC1(CO)CCCN(c2ncccc2F)C1` (centres undefined), for which the results for the Percent Effect in assay [1] and in assay [2] were 0.836% and -7.35%, respectively.
`O=C(COc1coc(CN2CCCCC2)cc1=O)Nc1ccccc1Cl`: the results for the Percent Effect in assay [1] and in assay [2] were 0.319% and -4.27%, respectively.
For `Cc1nccn1Cc1nnc(C2CCCN(Cc3cccnc3)C2)n1C` (centres undefined), the Percent Effect in assay [1] is -2.79%; in assay [2], 4.73%.
Consider `O=C(N[C@@H]1CN(Cc2ccccc2)C[C@@H]2CCCO[C@@H]21)C1CC1`, for which the figures for the Percent Effect in assay [1] and in assay [2] were 1.66% and -19.6%, respectively.
Consider `OC(COCc1ccc(Cl)cc1)CN1CCC(c2ccn[nH]2)CC1` (centres undefined), for which the Percent Effect in assay [1] is -1.57%; in assay [2], -33%.
Taken in the same sequence, the figures for `Cn1ncc2c1CN(Cc1cccnc1)CC2COCC1CC1` (centres undefined) were 2.03% and -44.8%.
Taken in the same sequence, the figures for `CC(O)CN1CCN(C(=O)c2ccc(Br)o2)CC1` (centres undefined) were -2.21% and 22.8%.
Turning to `CCN(Cc1cccc2c1OCO2)C(=O)Nc1ccncc1`, the Percent Effect in assay [1] is -0.0463%; in assay [2], -14.2%.
`O=C(c1ccncc1)N1CCCn2c(CN3CCCCC3)nnc2C1`: the Percent Effect is -3.93% in assay [1] and -4.1% in assay [2].
As for `COc1ccccc1CC(=O)N1CCC(NCc2cc[nH]c2)CC1`, the Percent Effect in assay [1] was -2.74%; in assay [2] it was -11.8%.
Regarding `O=C(NCCCn1ccnc1)N1CCN(c2cccs2)CC1`, the Percent Effect is -0.0463% in assay [1] and -102% in assay [2].
As for `Cc1nc(CN2CCC3(CCN(c4ncc(F)cn4)C3)C2=O)cs1` (centres undefined), the Percent Effect is 7.33% in assay [1] and -9.92% in assay [2].
On to `O=C(CC1CC1)NCc1cn2c(n1)CN(CC1CC1)CC2`, for which the Percent Effect in assay [1] was 4.87%; in assay [2], -4.42%.
As for `Cc1cc(CN2CCN(C(=O)c3sccc3C(C)C)CC2)no1`, the values for the Percent Effect in assay [1] and in assay [2] were 0.346% and 7.17%, respectively.
For `COc1c(CNC2CCOc3ccccc32)c(C(C)C)nn1C` (centres undefined), the figures for the Percent Effect in assay [1] and in assay [2] were 0.728% and 2.37%, respectively.
For `O=C(c1ccc[nH]1)N1C[C@H]2CC[C@@H]1CN(C1Cc3ccccc3C1)C2`, the Percent Effect worked out at 2.83% in assay [1] and 10.5% in assay [2].
Take `O=C(Cn1ccc2ccc(Br)cc21)NCc1ccc(C(=O)O)cc1`: the results for the Percent Effect in assay [1] and in assay [2] were 14.7% and -5.49%, respectively.
Consider `Cn1cc(CN2CC[C@H]3OCC[C@@H](C(=O)N4CCCCO4)[C@@H]3C2)cn1`, for which the figures for the Percent Effect in assay [1] and in assay [2] were 2.85% and -10.1%, respectively.
For `c1ccc2oc(CCCN3CCCC3Cn3cncn3)nc2c1` (centres undefined), the Percent Effect in assay [1] was -1.22%; in assay [2], 7.93%.
In the same order, the values of `CC(C)Cc1noc(CN2CCN(CCO)CC2)n1` are -3.95% and 25.7%.
On to `O=C(NCC(O)c1ccc(F)c(F)c1)c1cccnc1OCC(F)(F)F` (centres undefined), for which the Percent Effect was -1.66% in assay [1] and -9.04% in assay [2].
In the same order, the values of `CCn1c(CN2CCN(CC(N)=O)CC2)nc2c(F)cccc21` are -3.37% and 6.95%.
For the compound `Cc1cc(OCC(=O)NS(=O)(=O)c2c(C)noc2C)ccc1Cl`, the figures for the Percent Effect in assay [1] and in assay [2] were -2.01% and 13.3%, respectively.
Taken in the same sequence, the figures for `COCC(=O)NCc1cc(=O)n2c(n1)CN(CC1CCOC1)CCC2` (centres undefined) were -4.6% and -5.14%.
`Cc1nnc(Nc2cccc(C3CCN(CCO)CC3)n2)s1`: the Percent Effect was -2.1% in assay [1] and 2.64% in assay [2].
In the same order, the values of `Cc1nc(CN2CCN(Cc3ccoc3)Cc3cccnc32)cs1` are 4.04% and -1.98%.
Turning to `CN(C)c1ccc(CCCNC(=O)Nc2ccc(C#N)cc2)cc1`, the figures for the Percent Effect in assay [1] and in assay [2] were -1.77% and -44.4%, respectively.
Consider `CN(Cc1ccccc1F)C(=O)CS(=O)(=O)Cc1ccc(Cl)c(Cl)c1`, for which the figures for the Percent Effect in assay [1] and in assay [2] were 2.16% and 37%, respectively.
Turning to `CC(Cn1cccn1)NC(=O)NCCc1ccc(Cl)s1` (centres undefined), the figures for the Percent Effect in assay [1] and in assay [2] were 4.37% and -19.2%, respectively.
For the compound `NC(=O)C(CNC(=O)Cc1ccc(F)cc1)Cc1ccc(F)cc1` (centres undefined), the Percent Effect in assay [1] is -1.56%; in assay [2] it was -30.7%.
In the case of `O=C(O)c1ccc2ccc(N3CCN(CC4CC4)CC3)n2c1`, the values for the Percent Effect in assay [1] and in assay [2] were -6.96% and -15.7%, respectively.
For the compound `NC(=O)c1ccc2c(c1)nc1n2CCN(Cc2ccccc2)C1`, the Percent Effect in assay [1] was 3.29%; in assay [2] it was -9.11%.
As for `COCC(O)CN(C)C(=O)NC1CCN(Cc2ccccn2)CC1` (centres undefined), the Percent Effect in assay [1] was -3.52%; in assay [2], -36.8%.
For `CC(NC(=O)NCCCc1n[nH]c(N)c1C#N)c1ccccc1` (centres undefined), the Percent Effect in assay [1] was 1.03%; in assay [2] it was -17.6%.
As to `O=C(c1cc[nH]n1)N1CCCC(c2cccc(-n3ccnc3)n2)C1` (centres undefined), the Percent Effect was -2.72% in assay [1] and 9.34% in assay [2].
For `O=C(C1CCCC1)N1CCC2(CC1)COCCN2CC1CC1`, the Percent Effect in assay [1] is -3.37%; in assay [2] it was 0.147%.
As to `CCn1ccc(C(=O)NCCCN2CCOCC2)n1`, the Percent Effect was 8.41% in assay [1] and -55.1% in assay [2].
For the compound `Cc1cnc(C(=O)N(CCN(C)C)Cc2ccc(Cl)cc2)cn1`, the Percent Effect in assay [1] was -1.59%; in assay [2], 5.25%.
Consider `CCC1c2ccsc2CCN1C(=O)NCc1cc[nH]n1` (centres undefined), for which the Percent Effect is -1.83% in assay [1] and -35% in assay [2].
Consider `CCn1ncc(Br)c1CN(C)S(=O)(=O)c1ccc(C)cc1`, for which the results for the Percent Effect in assay [1] and in assay [2] were 0.0735% and -7.09%, respectively.
Regarding `CC(C)C(=O)N1CCN(C(=O)c2cscn2)[C@H]2CS(=O)(=O)C[C@H]21`, the Percent Effect in assay [1] was -8.33%; in assay [2], -5.71%.
`COc1ccc(-c2noc(CN3CCc4cncnc4C3)n2)cc1`: the results for the Percent Effect in assay [1] and in assay [2] were -0.389% and -15%, respectively.
In the case of `Cn1cc(N2CCCC(NCc3cccc4c3OCCCO4)C2)cn1` (centres undefined), the Percent Effect in assay [1] came out at 2.49%; in assay [2] it was 22.1%.
For the compound `O=C(C1CCC1)N1CCC2(COCc3cnc(N4CCOCC4)nc32)C1` (centres undefined), the Percent Effect in assay [1] is 2.45%; in assay [2], -34.1%.
As for `Cc1nn(C)c(N2CCOCC2)c1CNCc1ccc(Cl)s1`, the Percent Effect in assay [1] amounted to 5.1%; in assay [2], 27.1%.
Regarding `CNCC(=O)N1CCC(c2ccnc(Nc3ccc(C)cn3)n2)C1` (centres undefined), the Percent Effect in assay [1] was 2.93%; in assay [2] it was -58.2%.
Turning to `CN(Cc1ccco1)Cc1ccccc1CNC(=O)c1ccc[nH]1`, the Percent Effect was found to be 0.725% in assay [1] and 26.7% in assay [2].
